# From PubChem BioAssay AID1508601 (ICCB-Longwood Screening Facility, Harvard Medical School, 2020)
# Several values for one entry are separate records, joined by “and”; a condition that tells them apart may be missing. Equal values may be shown once. Among all 5,700 compounds or so, about 85 (1%) were called active. No stated cut-off is given here; in the data, active means p53-positive nuclei above about 36% (passing the limit was not always enough); inactive means the rest. Many of the other results were omitted from the sample, so actives are more common in it than they were.
# Key:
# [1] = nuclear p53 accumulation, HPV+ cells – imaging, p53-positive nuclei imaging, 24 h, 48 h (AID 1508601); settings: 24/48 h
# [2] = target: Cellular tumor antigen p53 (Homo sapiens) (UniProt P04637); assay: as above; settings: 24/48 h, stronger effect = higher value
# [3] = measured here: cell number at 24 h, concentration not given here
# [4] = measured here: cell number at 48 h, concentration not given here
# [5] = measured here: p53 positive nuclei at 24 h, concentration not given here
# [6] = measured here: cell number at 24 h, Library stock concentration: 80 uM
# [7] = measured here: cell number at 24 h, Library stock concentration: 400 uM
# [8] = measured here: cell number at 24 h, Library stock concentration: 2 mM
# [9] = measured here: cell number at 24 h, Library stock concentration: 3.33 mM
# [10] = measured here: cell number at 24 h, Library stock concentration: 10 mM
# [11] = measured here: cell number at 48 h, Library stock concentration: 80 uM
# [12] = measured here: cell number at 48 h, Library stock concentration: 400 uM
# [13] = measured here: cell number at 48 h, Library stock concentration: 2 mM
# [14] = measured here: cell number at 48 h, Library stock concentration: 3.33 mM
# [15] = measured here: cell number at 48 h, Library stock concentration: 10 mM
# [16] = Library stock concentration: 80 uM
# [17] = Library stock concentration: 400 uM
# [18] = Library stock concentration: 2 mM
# [19] = Library stock concentration: 3.33 mM
# [20] = Library stock concentration: 10 mM
# [21] = measured here: p53 positive nuclei at 24 h, Library stock concentration: 80 uM
# [22] = measured here: p53 positive nuclei at 24 h, Library stock concentration: 400 uM
# [23] = measured here: p53 positive nuclei at 24 h, Library stock concentration: 2 mM
# [24] = measured here: p53 positive nuclei at 24 h, Library stock concentration: 3.33 mM
# [25] = measured here: p53 positive nuclei at 24 h, Library stock concentration: 10 mM
# [26] = measured here: cell number at 24 h, Library stock concentration: 46 uM
# [27] = measured here: cell number at 24 h, Library stock concentration: 278 uM
# [28] = measured here: cell number at 24 h, Library stock concentration: 1.67 mM
# [29] = measured here: cell number at 48 h, Library stock concentration: 46 uM
# [30] = measured here: cell number at 48 h, Library stock concentration: 278 uM
# [31] = measured here: cell number at 48 h, Library stock concentration: 1.67 mM
# [32] = Library stock concentration: 46 uM
# [33] = Library stock concentration: 278 uM
# [34] = Library stock concentration: 1.67 mM
# [35] = measured here: p53 positive nuclei at 24 h, Library stock concentration: 46 uM
# [36] = measured here: p53 positive nuclei at 24 h, Library stock concentration: 278 uM
# [37] = measured here: p53 positive nuclei at 24 h, Library stock concentration: 1.67 mM
# Sequence of Cellular tumor antigen p53 (Homo sapiens) (P04637 whole entry, looked up): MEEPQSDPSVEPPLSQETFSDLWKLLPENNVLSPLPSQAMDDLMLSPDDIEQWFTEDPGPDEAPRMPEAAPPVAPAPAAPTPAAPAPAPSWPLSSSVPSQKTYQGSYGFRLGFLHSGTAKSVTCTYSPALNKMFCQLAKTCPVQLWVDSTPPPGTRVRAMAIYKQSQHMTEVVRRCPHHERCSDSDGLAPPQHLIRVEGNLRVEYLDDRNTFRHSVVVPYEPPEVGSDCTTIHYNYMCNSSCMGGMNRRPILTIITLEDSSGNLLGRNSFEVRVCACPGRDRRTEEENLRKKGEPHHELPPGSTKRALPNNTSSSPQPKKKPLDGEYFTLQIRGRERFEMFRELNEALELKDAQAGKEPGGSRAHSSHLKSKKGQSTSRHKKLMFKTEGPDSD
smiles,measurement,setting,value
Cc1nn(C)c(C)c1-c1ccnc(NCC(C)Oc2cccnc2)n1 (centres undefined),"nuclei count, normalised",[1]; [3],103%
same,"nuclei count, normalised",[1]; [4],101%
same,"p53-positive nuclei, normalised",[2]; concentration not given here,-0.151% (inactive)
same,"p53-positive nuclei, normalised",[2]; [5],-0.079%
Cc1ncc(-c2ccnc(Nc3ccc(S(C)(=O)=O)cc3)n2)n1C(C)C,"nuclei count, normalised",[1]; [6],104% and 73.6%
same,"nuclei count, normalised",[1]; [7],100% and 83.3%
same,"nuclei count, normalised",[1]; [8],54.9% and 60.1%
same,"nuclei count, normalised",[1]; [9],46.1%
same,"nuclei count, normalised",[1]; [10],36.9% and 37.6%
same,"nuclei count, normalised",[1]; [11],105% and 49.6%
same,"nuclei count, normalised",[1]; [12],89.2% and 61.2%
same,"nuclei count, normalised",[1]; [13],24.1% and 33.6%
same,"nuclei count, normalised",[1]; [14],23%
same,"nuclei count, normalised",[1]; [15],21.8% and 24.6%
same,"p53-positive nuclei, normalised",[2]; [16],0.106% (inactive) and 10.7% (inactive)
same,"p53-positive nuclei, normalised",[2]; [17],0.447% (inactive) and 4.11% (inactive)
same,"p53-positive nuclei, normalised",[2]; [18],57.6% (inactive) and 42.9% (inactive)
same,"p53-positive nuclei, normalised",[2]; [19],60.3% (active)
same,"p53-positive nuclei, normalised",[2]; [20],50.8% (inactive) and 49.9% (inactive)
same,"p53-positive nuclei, normalised",[2]; [21],0.00746% and 0.944%
same,"p53-positive nuclei, normalised",[2]; [22],0.0769% and 0.14%
same,"p53-positive nuclei, normalised",[2]; [23],34.6% and 11.8%
same,"p53-positive nuclei, normalised",[2]; [24],32.5%
same,"p53-positive nuclei, normalised",[2]; [25],15.1% and 13.6%
COc1cc(-c2cccc(C)c2C)nc(N)n1,"nuclei count, normalised",[1]; [3],87.1%
same,"nuclei count, normalised",[1]; [4],74.8%
same,"p53-positive nuclei, normalised",[2]; concentration not given here,0.587% (inactive)
same,"p53-positive nuclei, normalised",[2]; [5],0.226%
CN(CC1COc2ccccc2O1)C(=O)Nc1nncs1 (centres undefined),"nuclei count, normalised",[1]; [3],103%
same,"nuclei count, normalised",[1]; [4],104%
same,"p53-positive nuclei, normalised",[2]; concentration not given here,-0.215% (inactive)
same,"p53-positive nuclei, normalised",[2]; [5],-0.0697%
O=C1NCCCc2c1oc1ccc(O)cc21,"nuclei count, normalised",[1]; [6],99.3%
same,"nuclei count, normalised",[1]; [7],92.2%
same,"nuclei count, normalised",[1]; [8],96.6%
same,"nuclei count, normalised",[1]; [10],89.4%
same,"nuclei count, normalised",[1]; [11],104%
same,"nuclei count, normalised",[1]; [12],99.1%
same,"nuclei count, normalised",[1]; [13],99.6%
same,"nuclei count, normalised",[1]; [15],98.7%
same,"p53-positive nuclei, normalised",[2]; [16],-0.0796% (inactive)
same,"p53-positive nuclei, normalised",[2]; [17],-0.0299% (inactive)
same,"p53-positive nuclei, normalised",[2]; [18],0.259% (inactive)
same,"p53-positive nuclei, normalised",[2]; [20],0.273% (inactive)
same,"p53-positive nuclei, normalised",[2]; [21],-0.0621%
same,"p53-positive nuclei, normalised",[2]; [22],-0.105%
same,"p53-positive nuclei, normalised",[2]; [23],0.32%
same,"p53-positive nuclei, normalised",[2]; [25],0.126%
O=C1NCCSc2c1sc1ccc(O)cc21,"nuclei count, normalised",[1]; [26],111%
same,"nuclei count, normalised",[1]; [27],108%
same,"nuclei count, normalised",[1]; [28],101%
same,"nuclei count, normalised",[1]; [10],56.1%
same,"nuclei count, normalised",[1]; [29],110%
same,"nuclei count, normalised",[1]; [30],113%
same,"nuclei count, normalised",[1]; [31],113%
same,"nuclei count, normalised",[1]; [15],36.9%
same,"p53-positive nuclei, normalised",[2]; [32],-0.0208% (inactive)
same,"p53-positive nuclei, normalised",[2]; [33],-0.288% (inactive)
same,"p53-positive nuclei, normalised",[2]; [34],0.37% (inactive)
same,"p53-positive nuclei, normalised",[2]; [20],60.9% (active)
same,"p53-positive nuclei, normalised",[2]; [35],0.0309%
same,"p53-positive nuclei, normalised",[2]; [36],-0.0893%
same,"p53-positive nuclei, normalised",[2]; [37],0.2%
same,"p53-positive nuclei, normalised",[2]; [25],4.05%
CCCCCCCCCCCCCCCCOC[C@H](CO)OC(C)=O,"nuclei count, normalised",[1]; [3],97.1%
same,"nuclei count, normalised",[1]; [4],102%
same,"p53-positive nuclei, normalised",[2]; concentration not given here,-0.0599% (inactive)
same,"p53-positive nuclei, normalised",[2]; [5],0.0467%
COc1ccc2nc3ccc(OC)cc3c(SCCCN)c2c1,"nuclei count, normalised",[1]; [6],111%
same,"nuclei count, normalised",[1]; [7],114%
same,"nuclei count, normalised",[1]; [8],103%
same,"nuclei count, normalised",[1]; [10],81.6%
same,"nuclei count, normalised",[1]; [11],119%
same,"nuclei count, normalised",[1]; [12],115%
same,"nuclei count, normalised",[1]; [13],109%
same,"nuclei count, normalised",[1]; [15],90.5%
same,"p53-positive nuclei, normalised",[2]; [16],-0.0602% (inactive)
same,"p53-positive nuclei, normalised",[2]; [17],-0.0191% (inactive)
same,"p53-positive nuclei, normalised",[2]; [18],-0.0521% (inactive)
same,"p53-positive nuclei, normalised",[2]; [20],0.61% (inactive)
same,"p53-positive nuclei, normalised",[2]; [21],-0.00591%
same,"p53-positive nuclei, normalised",[2]; [22],-0.136%
same,"p53-positive nuclei, normalised",[2]; [23],0.00172%
same,"p53-positive nuclei, normalised",[2]; [25],0.819%
CC(C)[C@H](C(=O)Nc1ccc(C(=O)NO)cc1)c1ccccc1,"nuclei count, normalised",[1]; [3],80%
same,"nuclei count, normalised",[1]; [4],65.6%
same,"p53-positive nuclei, normalised",[2]; concentration not given here,9.18% (inactive)
same,"p53-positive nuclei, normalised",[2]; [5],17.4%
CC(C)C(C(=O)Nc1ccc(C(=O)NO)cc1)c1ccccc1 (centres undefined),"nuclei count, normalised",[1]; [9],45.5%
same,"nuclei count, normalised",[1]; [14],32%
same,"p53-positive nuclei, normalised",[2]; [19],48.1% (active)
same,"p53-positive nuclei, normalised",[2]; [24],50.4%
CC(=O)Nc1ccc(C(=O)Nc2ccccc2N)cc1,"nuclei count, normalised",[1]; [9],92.6%
same,"nuclei count, normalised",[1]; [14],89.8%
same,"p53-positive nuclei, normalised",[2]; [19],0.127% (inactive)
same,"p53-positive nuclei, normalised",[2]; [24],-0.311%
COc1ccc(F)cc1-c1cnn(CC(=O)Nc2cc(C)nn2C)c1,"nuclei count, normalised",[1]; [3],95.8%
same,"nuclei count, normalised",[1]; [4],92.9%
same,"p53-positive nuclei, normalised",[2]; concentration not given here,0.158% (inactive)
same,"p53-positive nuclei, normalised",[2]; [5],-0.0647%
CCCCC/C=C/C/C=C/CCCCCCCC(=O)O,"nuclei count, normalised",[1]; [3],108%
same,"nuclei count, normalised",[1]; [4],108%
same,"p53-positive nuclei, normalised",[2]; concentration not given here,-0.00219% (inactive)
same,"p53-positive nuclei, normalised",[2]; [5],-0.0851%
Cc1cc(OCc2nnc(SC3CCCC3)n2-c2cccnc2)ccc1-c1ccc(S(C)(=O)=O)cc1,"nuclei count, normalised",[1]; [26],107%
same,"nuclei count, normalised",[1]; [27],112%
same,"nuclei count, normalised",[1]; [28],74.2%
same,"nuclei count, normalised",[1]; [9],78.3%
same,"nuclei count, normalised",[1]; [10],53.9%
same,"nuclei count, normalised",[1]; [29],114%
same,"nuclei count, normalised",[1]; [30],110%
same,"nuclei count, normalised",[1]; [31],69.2%
same,"nuclei count, normalised",[1]; [14],66.8%
same,"nuclei count, normalised",[1]; [15],36.2%
same,"p53-positive nuclei, normalised",[2]; [32],-0.268% (inactive)
same,"p53-positive nuclei, normalised",[2]; [33],-0.012% (inactive)
same,"p53-positive nuclei, normalised",[2]; [34],2.41% (inactive)
same,"p53-positive nuclei, normalised",[2]; [19],3.08% (inactive)
same,"p53-positive nuclei, normalised",[2]; [20],57.1% (active)
same,"p53-positive nuclei, normalised",[2]; [35],-0.152%
same,"p53-positive nuclei, normalised",[2]; [36],-0.153%
same,"p53-positive nuclei, normalised",[2]; [37],1.05%
same,"p53-positive nuclei, normalised",[2]; [24],0.345%
same,"p53-positive nuclei, normalised",[2]; [25],46.4%
